Among the data in PubChem BioAssay AID504697 (The Scripps Research Institute Molecular Screening Center, 2011) are EC50 values, retold here.

What is called EC50 is the midpoint of the concentration-response curve.

Structures are written as SMILES. Active and inactive are the calls of the source.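 Rule for the calls: active = EC50 at or below 10 µM; inactive = EC50 above 10 µM.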 Some results are limits rather than exact numbers.

This experiment is described as follows: fluorescence interference artefacts, compound only, dose response, artefact control for cardiac thin filament activator project, biochemical, no RTF in test wells (AID 504697).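 Note: emission near 535 nm under roughly 485 nm excitation as for IANBD.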 To be noted: compound-only fluorescence in RTF assay buffer with Ca2+ (no RTF in test wells), artifact counterscreen.
Take `COc1cc(N2CCCC2)c(OC)cc1/C=C1/NC(=S)NC1=O`: the EC50 is 4.35 µM (active). For `COc1ccc(-c2nn(-c3ccccc3)cc2/C=N/NC(N)=S)cc1OC` the value was > 71.5 µM (inactive); for `CCN(CC)c1ccc(/C=C2\C(=O)c3ccc(C(=O)O)cc3C2=O)cc1`, 1.04 µM (active). Consider `CC(=O)Nc1cc(C(=O)NCc2ccco2)ccc1Sc1ccc(F)cc1`, for which the EC50 is > 71.5 µM (inactive). Turning to `O=C(NC1CCCCC1)c1cccc2c1C(=O)c1ccc(N3CCCC3)cc1S2(=O)=O`, the EC50 is > 23.8 µM (inactive). Consider `N=c1c2c(ncn1Cc1ccco1)Oc1cc(O)ccc1C2c1ccccc1` (stereo unspecified), for which the EC50 is > 71.4 µM (inactive). As to `CN(CC(=O)NCc1ccco1)S(=O)(=O)c1cccc2cccnc12`, the EC50 is > 71.5 µM (inactive). On to `COCCn1c(=O)c2ccccc2c2ccccc2c1=O`, for which the EC50 is > 71.5 µM (inactive). Regarding `O=C(O)c1ncc(-c2ccccc2)cn1`, the EC50 is > 71.5 µM (inactive). Take `O=C(c1cnc2ccccc2n1)N1CCN(c2ccc(C(F)(F)F)cn2)CC1`: the EC50 is > 71.4 µM (inactive). On to `Cn1cc(/C=C2\SC(=S)N(NC(=O)c3ccccc3)C2=O)c2ccccc21`, for which the EC50 was 9.01 µM (active). On to `O=C(Nc1ccccc1-c1ccccc1)c1ccc(Cl)c([N+](=O)[O-])c1`, for which the EC50 is > 71.5 µM (inactive). Under `CC(/C=N/Nc1ccc2nncn2n1)=C\c1ccccc1` stands > 71.5 µM (inactive); under `CCOc1ccc2ccccc2c1CNCCN1CCOCC1`, > 71.5 µM (inactive); under `O=C(O)CCC(=O)Nc1cc(C(F)(F)F)cc(C(F)(F)F)c1`, > 71.4 µM (inactive). Consider `N#C/C(=C\c1c[nH]c2ccccc12)C(=O)Nc1ncc(Cc2ccc(Cl)cc2Cl)s1`, for which the EC50 is > 71.5 µM (inactive).

Regarding `Cc1nnc(N/N=C/c2ccc(O)c([N+](=O)[O-])c2)[nH]c1=O`, the EC50 was > 71.5 µM (inactive). For the compound `CCC[C@@H](CN1CCC[C@H]1CN1C(N)=NC[C@@H]1Cc1ccccc1)N1C[C@@H](Cc2ccccc2)N(CCCC2CCCC2)C1=N`, the EC50 is > 71.4 µM (inactive). As to `S=c1[nH]nc(-c2ccc(Cl)cc2)n1-c1ccc2c(c1)OCCO2`, the EC50 is > 71.5 µM (inactive). For `c1ccc2[nH]c3cc4ncnc4cc3nc2c1` the value was 17.9 µM (inactive).

For the compound `O=C(O)c1cc(NCc2ccc(F)cc2)ccc1N1CCOCC1`, the EC50 was > 71.5 µM (inactive).

On to `CSc1ccc(C2C(C(=O)c3ccco3)=C(O)C(=O)N2c2nnc(SC)s2)cc1` (stereo unspecified), for which the EC50 is 0.726 µM (active). Under `CC1=CC(=C(C#N)C#N)C=C(C)N1Cc1ccc(Cl)cc1` stands > 71.5 µM (inactive); under `COc1ccc(N/C=C2\C(=O)CCc3c2oc2cc(Cl)c(O)c(Cl)c32)cc1`, 7.28 µM (active).

`O=C(Nc1nc(-c2nc3ccccc3s2)cs1)C1COc2ccccc2O1` (stereo unspecified): the EC50 is > 71.5 µM (inactive). For `CCOC(=O)N1CCN(C(=S)Nc2ccccc2C)CC1`, the EC50 is > 71.4 µM (inactive). For `Cc1cc(C=C2C(=O)c3ccccc3C2=O)c(C)n1-c1ccccc1` the value was 29.9 µM (inactive). For the compound `CC(C)CNC(=S)NC(=O)c1ccccc1Cl`, the EC50 is > 71.4 µM (inactive). For `Cc1ccc(/C=C2\Oc3c(ccc(O)c3CN3CCN(CCO)CC3)C2=O)cc1` the value was 34.2 µM (inactive); for `CNC(=S)N1N=C(c2ccc(Br)cc2)CC1c1ccc(N(C)C)cc1` (stereo unspecified), 51.4 µM (inactive). `O=[n+]1c2c(n([O-])c3ccccc31)CCC2`: the EC50 was > 71.5 µM (inactive). Consider `Cc1cc2nc(C3CCCN(C(=O)NCc4ccccc4)C3)[nH]c2cc1C` (stereo unspecified), for which the EC50 is > 71.6 µM (inactive). Under `N=C1c2ccccc2CN1c1ccc(S(=O)(=O)N2CCCCC2)cc1` stands > 71.5 µM (inactive).

Regarding `Cc1cccn2c(=O)c(/C=C3\SC(=S)N(CC(C)C)C3=O)c(NCCCOC(C)C)nc12`, the EC50 was 0.988 µM (active).

Take `CCn1c(=O)c(C(=O)CN2CCCc3ccccc32)c(N)n(Cc2ccccc2)c1=O`: the EC50 is 62.2 µM (inactive). As for `O=C(/C=C/c1nc2ccccc2s1)N1CCCCCC1`, the EC50 is > 71.5 µM (inactive).
